We go through 28 compounds from PubChem BioAssay (NCATS).

Assay [1] deals with Glucocorticoid receptor (Homo sapiens) (UniProt P04150). As to the kind of experiment: qHTS assay for small molecule agonists of glucocorticoid receptor signaling (AID 588532; active means well fitted curve in the direction sought with a large enough effect in the signal ratio, with a control signal flat; inconclusive means small, poorly fitted or top-dose-only effect, or a change in a side signal; inactive means no such curve, though single readings can be large or run the other way; the % refers to the signal ratio;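 further: 100% = dexamethasone at 0.1 µM and 0% = DMSO only wells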). The note with it: HeLa MMTV-bla, beta-lactamase ratio, agonist, 18 h; stronger effect = higher value; percent of dexamethasone control, DMSO zero. An outline of the steps:
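Stimulation of a glucocorticoid response element-driven beta-lactamase gene was measured in HeLa cells. Responses were scaled between DMSO basal and 0.1 uM dexamethasone, then fitted for half-maximal stimulation.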
In general terms: In qHTS, concentration-response curves come from the screen itself.

The target is the same in assay [2]. As to the kind of experiment: qHTS assay for small molecule antagonists of glucocorticoid receptor signaling (AID 588533; active means well fitted inhibition curve with a large enough effect in the signal ratio, with a control signal flat, not every such curve was filed as active; inconclusive means small, poorly fitted or top-dose-only effect, or effect the other way, or a change in a side signal; the % refers to the signal ratio;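 further: cells stimulated with 2 nM dexamethasone as agonist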; further: potency means the concentration at half of the fitted maximal effect). The note with it: HeLa MMTV-bla, GRE beta-lactamase ratio, antagonist mode, 18 h; series mostly up to 76.8 µM. An outline of the steps: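 Antagonist-mode qHTS: compound titrations added to GRE-bla HeLa cells, then dexamethasone 2 nM final; 18 h, 37 C. CCF4 FRET fluorescence normalized to dexamethasone and DMSO; IC50 from Hill fit.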

In assay [3] the target is Androgen receptor (Homo sapiens) (UniProt P10275). As to the kind of experiment: qHTS assay for small molecule agonists of androgen receptor signaling (AID 588515; active means well fitted curve in the direction sought with a large enough effect in the signal ratio, with a control signal flat; inconclusive means small, poorly fitted or top-dose-only effect, or effect the other way, or a change in a side signal; inactive means no such curve, though single readings can be large or run the other way; the % refers to the signal ratio; further: on the % scale 0 is the no-effect control and ±100 the full control effect). The following applies: AR-UAS-bla HEK293, beta-lactamase ratio, agonist 16 h; stronger effect = higher value. An outline of the steps: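 Stimulation of an AR-responsive β-lactamase reporter in GripTite HEK293 cells was measured after 16 h compound exposure at 37 °C, via CCF4 fluorescence after 2 h RT. EC50 from Hill fits, normalized to R1881 at 30 nM.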
Chain of Androgen receptor (Homo sapiens) (P10275 whole entry, looked up): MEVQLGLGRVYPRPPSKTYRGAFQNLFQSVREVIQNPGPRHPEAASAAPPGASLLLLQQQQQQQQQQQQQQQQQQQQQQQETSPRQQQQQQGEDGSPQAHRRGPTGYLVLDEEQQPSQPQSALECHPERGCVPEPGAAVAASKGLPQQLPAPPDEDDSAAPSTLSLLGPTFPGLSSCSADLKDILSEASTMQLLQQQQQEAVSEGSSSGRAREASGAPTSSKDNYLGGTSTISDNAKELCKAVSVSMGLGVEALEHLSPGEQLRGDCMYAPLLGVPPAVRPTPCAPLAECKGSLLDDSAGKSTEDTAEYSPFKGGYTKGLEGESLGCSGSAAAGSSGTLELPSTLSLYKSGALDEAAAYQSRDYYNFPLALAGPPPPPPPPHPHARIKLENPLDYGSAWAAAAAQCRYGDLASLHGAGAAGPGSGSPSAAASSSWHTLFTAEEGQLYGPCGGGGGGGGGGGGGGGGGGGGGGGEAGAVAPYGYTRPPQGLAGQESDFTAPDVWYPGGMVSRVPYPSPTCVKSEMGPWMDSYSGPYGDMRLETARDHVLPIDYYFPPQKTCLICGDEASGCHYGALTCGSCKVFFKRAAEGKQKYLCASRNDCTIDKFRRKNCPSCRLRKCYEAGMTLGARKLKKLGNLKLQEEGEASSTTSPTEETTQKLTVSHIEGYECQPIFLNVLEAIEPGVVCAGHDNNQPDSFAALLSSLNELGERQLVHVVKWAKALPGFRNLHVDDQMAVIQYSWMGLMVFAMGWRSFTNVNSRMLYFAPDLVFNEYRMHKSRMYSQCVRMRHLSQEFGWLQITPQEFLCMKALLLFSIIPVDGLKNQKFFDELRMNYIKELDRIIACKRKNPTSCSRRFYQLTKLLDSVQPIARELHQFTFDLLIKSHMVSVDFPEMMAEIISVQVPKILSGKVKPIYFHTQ

The target of assay [4] is DNA dC->dU-editing enzyme APOBEC-3G (Homo sapiens) (UniProt Q9HC16). As to the kind of experiment: qHTS for inhibitors of Vif-A3G interactions: Validation (AID 588379; active means well fitted inhibition curve with a large enough effect; inconclusive means small, poorly fitted or top-dose-only effect; further: 0% is about no effect). The note with it: Vif-A3G protein interaction assay; series mostly up to 46.1 µM. The method in brief:
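Yellow fluorescence (Ex 488, Em 500-530) of Vif-coexpressing HeLa A3G-eYFP cells, scanned by Acumen cytometer, reports blocked A3G degradation. Cells plated at 700/well overnight at 37 deg C before compound addition, then a further overnight compound incubation at 37 deg C.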

The target in assay [5] is Estrogen receptor (Homo sapiens) (UniProt P03372). As to the kind of experiment: qHTS assay for small molecule antagonists of estrogen receptor alpha signaling (AID 588513; active means well fitted curve in the direction sought with a large enough effect in the signal ratio, with a control signal flat, not every such curve was filed as active; inconclusive means small, poorly fitted or top-dose-only effect, or effect the other way, or a change in a side signal; inactive means no such curve, though single readings can be large or run the other way; the % refers to the signal ratio; further: potency means the concentration at half of the fitted maximal effect). The note with it: ER-alpha-UAS-bla HEK293, beta-lactamase ratio, antagonist mode; series mostly up to 76.9 µM. The method in brief:
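Cells were plated at 5000/well and incubated 4 h at 37 C. Compounds were added as 1:2 dilution series, duplicates. 17-beta-estradiol (0.5nM final) was added for 18 h before CCF4 detection.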

Assay [6] concerns the target Bile acid receptor (Homo sapiens) (UniProt Q96RI1). As to the kind of experiment: qHTS assay for small molecule antagonists of farnesoid X receptor signaling (AID 588526). Further: potency means the concentration at half of the fitted maximal effect. The following applies: HEK293T FXR-UAS-bla, beta-lactamase ratio, antagonist mode; series mostly up to 76.7 µM. An outline of the steps: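 Concentration-response titrations were fitted to the Hill equation for half-maximal inhibition and maximal response, with data normalised to 50 uM chenodeoxycholic acid and DMSO control wells. Cells: FXR-UAS-bla HEK293T, dialyzed FBS.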

The nature of assay [7]: qHTS assay for small molecule antagonists of peroxisome proliferator-activated receptor delta signaling (AID 588535; active means well fitted inhibition curve with a large enough effect in the signal ratio, with a control signal flat, not every such curve was filed as active; inconclusive means small, poorly fitted or top-dose-only effect, or effect the other way, or a change in a side signal; inactive means no such curve, though single readings can be large or run the other way; the % refers to the signal ratio; further: potency means the concentration at half of the fitted maximal effect;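 on max response: cells co-treated with a PPAR-delta agonist as stimulator during compound exposure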). The following applies: HEK293T PPARd-UAS-bla, beta-lactamase FRET ratio, 18 h; 460 nm channel. An outline of the steps:
(§1)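 Inhibition of PPAR-delta response element-driven beta-lactamase expression is measured in HEK293T cells exposed to a compound titration series for 18 hrs at 37 C. Half-maximal inhibition comes from Hill equation fitting.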

The target in assay [8] is Peroxisome proliferator-activated receptor delta (Homo sapiens) (UniProt Q03181). The description is as above. The following applies: HEK293T PPARd-UAS-bla, beta-lactamase FRET ratio, 18 h; series mostly up to 76.7 µM. An outline of the steps:
as §1

Assay [9] concerns the target Androgen receptor (Homo sapiens) (UniProt P10275). As to the kind of experiment: qHTS assay for small molecule antagonists of androgen receptor signaling (AID 588516; active means well fitted curve in the direction sought with a large enough effect in the signal ratio, with a control signal flat, not every such curve was filed as active; inconclusive means small, poorly fitted or top-dose-only effect, or effect the other way, or a change in a side signal; inactive means no such curve, though single readings can be large or run the other way; the % refers to the signal ratio; further: on the % scale 0 is the no-effect control and ±100 the full control effect). The note with it: AR-UAS-bla HEK293, beta-lactamase ratio, antagonist mode, 16 h; series mostly up to 76.8 µM. An outline of the steps: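 Antagonist-mode qHTS: inhibition of R1881 (10 nM)-driven beta-lactamase expression in GripTite HEK 293 cells is measured after 16 h; values are Hill-derived IC50s normalized between R1881 and DMSO wells.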

Several values for one entry are separate records, joined by “and”; a condition that tells them apart may be missing. Identical values can stand only once. Activity calls are given as the source filed them. Unless noted, the call rests on the fitted dose curve. Numbered stars: 1 amine (or outer) side, 2 acyl side, 3 side chain; on linkers, the order of the positions; unused ones are H or OH. Bridge positions count the residues as written; N and C are the ends. Square brackets hold non-standard residues; d marks the D form. Peptide text beside a SMILES is read from it. I, II: the chains in the order shown. Actinocin(9to1) = Cc1c2oc3c(C)ccc(C(=O)[*:1])c3nc-2c(C(=O)[*:2])c(N)c1=O; NMeV = CN[C@H](C(=O)O)C(C)C; Sar = CNCC(=O)O

Chain of Estrogen receptor (Homo sapiens) (P03372 whole entry, looked up): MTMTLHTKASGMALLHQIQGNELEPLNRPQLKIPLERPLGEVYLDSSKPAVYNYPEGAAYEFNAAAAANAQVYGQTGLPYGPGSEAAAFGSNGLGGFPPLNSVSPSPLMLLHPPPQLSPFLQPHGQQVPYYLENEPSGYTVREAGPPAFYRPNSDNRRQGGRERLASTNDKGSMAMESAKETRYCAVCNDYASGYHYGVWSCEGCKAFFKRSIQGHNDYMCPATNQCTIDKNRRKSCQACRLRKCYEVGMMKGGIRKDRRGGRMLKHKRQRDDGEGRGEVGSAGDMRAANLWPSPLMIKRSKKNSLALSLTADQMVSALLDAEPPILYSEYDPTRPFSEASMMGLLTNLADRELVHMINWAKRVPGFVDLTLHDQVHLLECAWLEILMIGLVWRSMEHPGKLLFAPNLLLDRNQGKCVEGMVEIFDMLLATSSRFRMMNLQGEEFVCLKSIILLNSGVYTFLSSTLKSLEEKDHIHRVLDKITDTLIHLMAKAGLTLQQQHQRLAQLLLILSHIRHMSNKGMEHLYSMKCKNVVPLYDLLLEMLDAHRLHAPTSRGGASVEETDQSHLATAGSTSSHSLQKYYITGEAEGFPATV
Chain of Glucocorticoid receptor (Homo sapiens) (P04150 whole entry, looked up): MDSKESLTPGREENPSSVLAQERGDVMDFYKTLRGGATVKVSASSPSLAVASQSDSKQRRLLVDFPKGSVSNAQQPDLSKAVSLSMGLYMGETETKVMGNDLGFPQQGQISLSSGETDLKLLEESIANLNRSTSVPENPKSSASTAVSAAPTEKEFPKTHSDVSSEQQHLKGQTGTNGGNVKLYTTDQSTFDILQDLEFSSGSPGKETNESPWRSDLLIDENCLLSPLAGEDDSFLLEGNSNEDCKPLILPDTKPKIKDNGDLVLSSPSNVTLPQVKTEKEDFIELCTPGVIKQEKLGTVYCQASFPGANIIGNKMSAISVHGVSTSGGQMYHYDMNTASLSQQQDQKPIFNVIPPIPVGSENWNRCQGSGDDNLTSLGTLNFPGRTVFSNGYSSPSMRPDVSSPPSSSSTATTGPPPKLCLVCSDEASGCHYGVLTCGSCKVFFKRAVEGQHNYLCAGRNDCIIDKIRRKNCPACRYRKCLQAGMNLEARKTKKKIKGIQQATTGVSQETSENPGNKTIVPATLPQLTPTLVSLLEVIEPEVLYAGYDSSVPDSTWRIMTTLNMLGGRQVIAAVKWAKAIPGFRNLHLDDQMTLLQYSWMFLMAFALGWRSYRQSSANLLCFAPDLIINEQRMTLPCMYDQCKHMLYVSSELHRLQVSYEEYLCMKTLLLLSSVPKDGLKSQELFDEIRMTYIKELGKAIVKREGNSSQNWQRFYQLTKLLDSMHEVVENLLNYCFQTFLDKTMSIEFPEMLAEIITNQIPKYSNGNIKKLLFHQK
Chain of Bile acid receptor (Homo sapiens) (Q96RI1 whole entry, looked up): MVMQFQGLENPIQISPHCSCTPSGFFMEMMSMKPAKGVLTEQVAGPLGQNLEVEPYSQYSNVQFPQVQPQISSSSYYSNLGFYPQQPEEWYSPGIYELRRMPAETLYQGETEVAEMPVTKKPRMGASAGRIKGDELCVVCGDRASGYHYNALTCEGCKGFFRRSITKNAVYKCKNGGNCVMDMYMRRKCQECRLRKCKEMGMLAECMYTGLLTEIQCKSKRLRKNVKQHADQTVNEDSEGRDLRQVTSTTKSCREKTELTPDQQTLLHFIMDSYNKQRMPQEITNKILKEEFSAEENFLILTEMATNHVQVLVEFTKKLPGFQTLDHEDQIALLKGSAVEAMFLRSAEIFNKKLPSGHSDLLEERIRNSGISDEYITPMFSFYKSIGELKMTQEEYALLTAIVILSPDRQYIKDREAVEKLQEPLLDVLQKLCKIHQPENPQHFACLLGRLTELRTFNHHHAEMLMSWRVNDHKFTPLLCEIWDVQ
Chain of Peroxisome proliferator-activated receptor delta (Homo sapiens) (Q03181 whole entry, looked up): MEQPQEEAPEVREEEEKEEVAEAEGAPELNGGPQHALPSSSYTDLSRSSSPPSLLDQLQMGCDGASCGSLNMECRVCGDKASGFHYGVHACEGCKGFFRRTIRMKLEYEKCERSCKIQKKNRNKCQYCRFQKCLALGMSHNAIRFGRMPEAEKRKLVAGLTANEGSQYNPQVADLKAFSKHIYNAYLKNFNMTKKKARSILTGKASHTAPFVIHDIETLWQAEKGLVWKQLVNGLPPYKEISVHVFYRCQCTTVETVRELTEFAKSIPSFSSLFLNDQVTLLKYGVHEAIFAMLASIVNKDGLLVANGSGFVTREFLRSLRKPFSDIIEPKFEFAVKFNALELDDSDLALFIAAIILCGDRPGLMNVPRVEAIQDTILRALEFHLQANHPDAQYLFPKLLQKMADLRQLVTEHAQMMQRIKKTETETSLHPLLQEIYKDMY
Chain of DNA dC->dU-editing enzyme APOBEC-3G (Homo sapiens) (Q9HC16 whole entry, looked up): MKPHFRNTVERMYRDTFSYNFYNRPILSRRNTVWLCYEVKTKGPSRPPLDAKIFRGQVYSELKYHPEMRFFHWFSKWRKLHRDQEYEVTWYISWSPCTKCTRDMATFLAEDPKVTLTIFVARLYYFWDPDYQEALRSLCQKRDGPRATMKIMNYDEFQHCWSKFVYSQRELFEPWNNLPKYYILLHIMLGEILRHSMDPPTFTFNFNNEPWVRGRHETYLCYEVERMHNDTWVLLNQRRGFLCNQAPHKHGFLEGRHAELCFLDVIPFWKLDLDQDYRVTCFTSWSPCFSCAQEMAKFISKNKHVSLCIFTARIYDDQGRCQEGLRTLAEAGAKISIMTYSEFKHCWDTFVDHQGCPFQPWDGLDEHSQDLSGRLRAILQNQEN

On to `C[C@]12CC[C@@H]3c4ccc(O)cc4CC[C@H]3[C@@H]1CC[C@@H]2O`, for which the activation in assay [1] was -6.54% (inactive). In assay [2], the Potency is 7.08 µM (active).

`O=C1OC(c2ccc(O)cc2)(c2ccc(O)cc2)c2ccccc21`: the activation in assay [3] is -5.75% (inactive).

Take `C[C@H]1C[C@H]2[C@@H]3CCC4=CC(=O)C=C[C@]4(C)[C@@]3(Cl)[C@@H](O)C[C@]2(C)[C@@]1(O)C(=O)CO`: the Potency result in assay [2] was “inactive”.

For `CC(C)(Oc1ccc(Cl)cc1)C(=O)O`, the call in [4] was inactive. Moreover, the Potency entry in assay [2] was “inactive”.

`Oc1c(I)cc(Cl)c2cccnc12`: the Potency in assay [2] is 28.2 µM (active).

As for `C=C(CC)C(=O)c1ccc(OCC(=O)O)c(Cl)c1Cl`, the Potency result in [5] was “inactive”. Besides, the activation in [1] is -8.92% (inactive).

Consider `COc1cccc2c1C(=O)c1c(O)c3c(c(O)c1C2=O)C[C@@](O)(C(C)=O)C[C@@H]3O[C@H]1C[C@H](N)[C@H](O)[C@H](C)O1`, for which the outcome in [4] was inactive.

Turning to `CC/C(=C(/CC)c1ccc(O)cc1)c1ccc(O)cc1`, the Potency in [6] was 44.7 µM (active) and 39.8 µM (active). In addition, the activation in assay [1] was -20.1% (inactive).

Regarding `O=C(O)CCCCC(=O)O`, the Potency entry in assay [5], in assay [6] and in assay [2] was “inactive” throughout. Besides, the activation in assay [1] was 6.23% (inactive).

As for `CN=C(NC#N)Nc1ccc(C2=NNC(=O)CC2C)cc1` (stereo unspecified), the result in assay [4] was inactive.

Regarding `CC(=O)O[C@]1(C(C)=O)CC[C@H]2[C@@H]3C[C@H](C)C4=CC(=O)CC[C@]4(C)[C@H]3CC[C@@]21C`, in assay [5], the Potency result is “inactive”.

On to `CC(C)(CO)[C@@H](O)C(=O)NCCCO`, for which the outcome in assay [4] was inactive.

As to `COC1=CC(=O)C[C@@H](C)[C@]12Oc1c(Cl)c(OC)cc(OC)c1C2=O`, the activation in [1] is -8.46% (inactive).

On to `CN(C)C(=S)SC(=S)N(C)C`, for which the Potency result in [6], in [2] and in assay [8] was “inactive” in each case. Also, the max response in assay [7] worked out at 6.78%.

Consider `C=CCc1ccc(O)c(OC)c1`, for which the Potency result in [5] and in [8] was “inactive” throughout. In addition, the max response in assay [7] was 11.6% and 2.37%.

With `CC(O)C(=O)O` (stereo unspecified), the Potency entry in assay [5], in [6] and in [8] was “inactive” in each case. Further, the max response in [7] was -0.0545%.

For `COc1cccc2c1C(=O)c1c(O)c3c(c(O)c1C2=O)C[C@@](O)(C(=O)CO)C[C@@H]3O[C@H]1C[C@H](N)[C@H](O)[C@H](C)O1`, the Potency in assay [5] was 5.01 µM [inconclusive] (active) and 7.94 µM [inhibitor] (active); in [8], 1.41 µM (active). In addition, in assay [7], the max response was -92.6%.

With `CCCCCCc1ccc(O)cc1O`, the activation in assay [3] is -17.1% (inactive); in assay [1], -1.17% (inactive) and 14.5% (inactive). For the same compound, in [9], the outcome was inactive. Also, the Potency result in assay [2] is “inactive”.

Turning to `Nc1ccc(C(=O)O)cc1`, the Potency entry in assay [5], in [6], in [2] and in assay [8] was “inactive” in each case. For the same compound, the activation in assay [1] was -1.78% (inactive). Moreover, in [7], the max response turned out to be 41.6%.

`CN(C)/N=N/c1nc[nH]c1C(N)=O`: the Potency result in [6] and in assay [8] was “inactive” in each case. The activation in assay [1] was -5.55% (inactive). Besides, the max response in assay [7] is 24%.

On to `Cc1cc(=O)n(-c2ccccc2)n1C`, for which the Potency entry in assay [5] and in assay [6] was “inactive” throughout. For the same compound, in assay [3], the activation is -8.07% (inactive). Moreover, the outcome in assay [9] was inactive.

As to `CC(C)(C)CC(C)(C)c1ccc(OCCOCC[N+](C)(C)Cc2ccccc2)cc1`, the Potency in [5] was 44.7 µM [inconclusive] (active).

Turning to `Cc1c2oc3c(C)ccc(C(=O)N[C@@H]4C(=O)N[C@H](C(C)C)C(=O)N5CCC[C@H]5C(=O)N(C)CC(=O)N(C)[C@@H](C(C)C)C(=O)O[C@@H]4C)c3nc-2c(C(=O)N[C@@H]2C(=O)N[C@H](C(C)C)C(=O)N3CCC[C@H]3C(=O)N(C)CC(=O)N(C)[C@@H](C(C)C)C(=O)O[C@@H]2C)c(N)c1=O` (I: T[dV]P[Sar][NMeV] / II: T[dV]P[Sar][NMeV]; ester I:1-I:C, II:1-II:C; linker I:N-II:N via Actinocin(9to1)), the Potency was 35.5 nM [inconclusive] (active) and 35.5 nM [inhibitor] (active) in assay [5]; 126 nM (active) and 112 nM (active) in assay [2].

As to `O=c1ccc2ccccc2o1`, the Potency result in assay [5] and in [6] was “inactive” throughout.

Take `CNCC[C@@H](Oc1ccccc1C)c1ccccc1`: the compound was called inactive in assay [4].

Take `NC(=NCCCCCCN=C(N)/N=C(\N)Nc1ccc(Cl)cc1)/N=C(\N)Nc1ccc(Cl)cc1`: the activation in assay [1] was -3.44% (inactive) and 1.22% (inactive).

In the case of `Oc1ccc(O)cc1`, the activation in [1] was -0.636% (inactive).

For the compound `Oc1c(Cl)cc(Cl)cc1Sc1cc(Cl)cc(Cl)c1O`, in assay [5], the Potency was 39.8 µM [inconclusive] (active).
